Bioassay records: PubChem, National Center for Advancing Translational Sciences (NCATS)
Sampled rows, rich in hits. Any-hit rate of the full collection: about 21%.
ClpP mod = qHTS Assay for Activators of ClpP; ATP-dependent Clp protease proteolytic subunit (Bacillus subtilis (strain 168)), P80244; purified B. subtilis ClpP, FRET peptide cleavage, 20 min; Potency, µM (titrated, usually from 57.5 µM), inactives show top-dose activity change, negative = active; 340,000 tested, 1.9% active; AID 651965, 2013; active = well fitted falling curve with a large enough effect; inconclusive = small, poorly fitted or top-dose-only effect; inactive = no such curve, though single readings can be large or run the other way; also: potency is read from the fitted curve at half-maximal effect; the source files actives as falling curves though it sought activators and does not explain the sign; nearly all actives have a fitted effect of over 65% in size
Target sequence (P80244 whole entry, looked up): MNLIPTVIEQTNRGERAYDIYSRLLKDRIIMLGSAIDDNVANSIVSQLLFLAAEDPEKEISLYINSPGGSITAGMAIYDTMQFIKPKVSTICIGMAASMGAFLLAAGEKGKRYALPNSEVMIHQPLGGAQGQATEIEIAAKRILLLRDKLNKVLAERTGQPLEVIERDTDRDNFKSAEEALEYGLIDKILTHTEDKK
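Purified B. subtilis ClpP, 10 microg/mL final in Tris/HCl pH8 with KCl, BSA, glycerol and Tween-20, cleaved an Abz/nitrotyrosine-quenched decapeptide. Fluorescence (ex 320, em 430) was read at 0 and 20 min at room temperature. Delta was normalized to 5.8 microM ADEP and DMSO/no-enzyme controls.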
D3 antag = blocks the human D3 dopamine receptor. P35462. D3R cells, DiscoveRx beta-arrestin luminescence, antagonist mode; stronger effect = lower value. max response, negative = inhibition, %. 360,000 tested, 2.5% active. AID 652054; in the data active = max response below about -50%; inconclusive = no clear call, values can overlap the other calls; also: % is scaled to controls: 0 for no effect and ±100 for the full control effect
Target sequence (P35462 whole entry, looked up): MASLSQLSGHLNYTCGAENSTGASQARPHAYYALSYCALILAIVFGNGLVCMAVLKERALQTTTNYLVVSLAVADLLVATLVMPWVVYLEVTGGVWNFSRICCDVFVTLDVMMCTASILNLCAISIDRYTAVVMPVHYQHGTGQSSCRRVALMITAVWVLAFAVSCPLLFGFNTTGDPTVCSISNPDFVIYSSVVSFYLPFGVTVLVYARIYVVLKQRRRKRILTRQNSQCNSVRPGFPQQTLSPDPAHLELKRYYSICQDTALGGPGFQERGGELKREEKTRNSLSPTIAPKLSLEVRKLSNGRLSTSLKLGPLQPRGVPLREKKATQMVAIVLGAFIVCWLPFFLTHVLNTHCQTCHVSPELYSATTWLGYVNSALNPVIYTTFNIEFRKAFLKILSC
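Cells expressing the human receptor were seeded at 1500 cells/well, incubated overnight at 37 degrees C in 5% CO2, then exposed to library compounds with dopamine controls for 90 minutes at 37 degrees C before luminescent detection.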
IL1B secr inh = inflammasome signaling inhibition, IL-1 beta readout | THP-1 LPS/ATP IL-1B secretion, AlphaLISA, 16 h; stronger effect = lower value | activity change, % at 57.5 µM | 360,000 tested, 4.7% active | AID 743279; in the data active = activity change below about -50%; inconclusive = mostly about -30% to -49%; also: % is scaled to controls: 0 for no effect and ±100 for the full control effect
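THP-1 cells pretreated 1 hr with compounds (up to 57.5 uM final), then stimulated with LPS (250 ng/mL final) plus ATP (1.25 mM final); secreted IL-1B measured by AlphaLISA after 16 hr, decreased signal indicating inhibition.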
TDP1 cell noCPT = qHTS for Inhibitors of human tyrosyl-DNA phosphodiesterase 1 (TDP1): qHTS in cells in absence of CPT. 420,000 tested, 15% active. AID 686978, 2013. Potency, µM (highest dose often 46.2 µM), for the others: at the highest dose activity change, negative = growth inhibition, usual class: inhibitors. DT40 Tdp1-/- hTDP1 cells, no CPT, ATP luminescence, 48 h; also: potency is read from the fitted curve at half-maximal effect; % is scaled to controls: 0 for no effect and ±100 for the full control effect; nearly all actives have a fitted effect of over 55% in size
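Stably hTDP1-transfected Tdp1-null chicken DT40 cells were treated with library compounds minus camptothecin and grown for at least 48 hr at 37 °C, after which cellular ATP was quantified by luminescence.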
DT40 TDP1 CPT = growth inhibition of DT40 Tdp1-/-;hTDP1 cells with camptothecin (screen for TDP1 inhibitors) | 420,000 tested, 12% active | Potency, µM (titrated, usually from 46.2 µM), inactives show at the highest dose activity change, negative = growth inhibition, actives largely listed as inhibitors | chicken DT40 Tdp1-/-;hTDP1 cells + 20 nM CPT, ATP luminescence, 48 h; also: potency is read from the fitted curve at half-maximal effect; % is scaled to controls: 0 for no effect and ±100 for the full control effect; nearly all actives have a fitted effect of over 55% in size
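Cell growth measured by CellTiter-Glo luminescence after a minimum 48 h, 37 C compound exposure with 20 nM CPT in Tdp1-knockout DT40 cells stably expressing hTDP1, seeded 400/well; qHTS titration format.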
DRD3 agonist = activates the human D3 dopamine receptor; AID 652048; 410,000 tested, 0.58% active; D3R DiscoveRx beta-arrestin cells, luminescence, 90 min; max activation, %; in the data active = max activation above about 30%; also: 0% is about no effect
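Agonist mode: compounds and dopamine controls were applied to plated cells for 90 min at 37 degrees C after an overnight attachment at 1500 cells/well. Luminescent read-out followed 30 - 60 minutes at room temperature with DiscoveRx detection reagent.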
Numbers without * were called inactive. Unless noted, calls follow the shape of the dose curve; as a rule, active = well fitted inhibition curve with a large enough effect; inconclusive = small, poorly fitted or top-dose-only effect; inactive = flat fitted curve, though single readings scatter.

For O=C(NCCN1C(=O)S/C(=C\c2ccc(Cl)cc2)C1=O)c1ccc(F)c(S(=O)(=O)N2CCOCC2)c1 the results were ClpP mod 2%, D3 antag 22, IL1B secr inh 34, TDP1 cell noCPT 5.8µM*, DT40 TDP1 CPT 6.5µM* and DRD3 agonist 6.
CCOC(=O)c1c(NC(=O)C2CCCCC2)sc2c1CCN(C(C)C)C2 was read as ClpP mod -10%, D3 antag -60*, IL1B secr inh -9, TDP1 cell noCPT 13µM*, DT40 TDP1 CPT 15µM* and DRD3 agonist -12.
For COc1cccc(-c2c(-c3cc(OC)cc(OC)c3)n(C)c3ccc(-c4ccc5[nH]ccc5c4)cc23)c1 the results were ClpP mod 4%, D3 antag 30, IL1B secr inh -6, TDP1 cell noCPT inconclusive, DT40 TDP1 CPT inconclusive and DRD3 agonist 32*.
Screening CCOc1ccc(CCNC(=O)c2c3c(nc4ccccc24)C(=O)N(C2CCCCC2)C3)cc1 returned ClpP mod -7%, TDP1 cell noCPT 21µM*, DT40 TDP1 CPT 16µM* and DRD3 agonist -2.
CC(C)(C)OC(=O)N1CCC(C(=O)N[C@H](C(=O)O)c2ccccc2)(c2ccccc2)CC1 was read as ClpP mod 0%, D3 antag -28, IL1B secr inh -1, TDP1 cell noCPT -11%, DT40 TDP1 CPT -7% and DRD3 agonist -4.
Screening O=C(C1CCCN(S(=O)(=O)c2ccc(F)cc2)C1)N1CCCC1 (configuration not stated) returned ClpP mod -1%, D3 antag 44, IL1B secr inh 29, TDP1 cell noCPT -7%, DT40 TDP1 CPT 12% and DRD3 agonist 5.
For CC(C)CN(C#N)c1nc(N2CCOCC2)nc(N2CCOCC2)n1 the results were ClpP mod -2%, D3 antag 8, IL1B secr inh -10, TDP1 cell noCPT 12µM*, DT40 TDP1 CPT 12µM* and DRD3 agonist 4.
COc1ccc(C(NC(C)=O)c2cc(Cl)c3cccnc3c2O)cc1 (configuration not stated) was read as ClpP mod -2%, D3 antag inconclusive, IL1B secr inh 256, TDP1 cell noCPT 8.2µM*, DT40 TDP1 CPT 8.2µM* and DRD3 agonist -12.
Screening COC(=O)C1CCCN1C(=O)c1cccs1 (configuration not stated) returned ClpP mod 0%, D3 antag -76*, IL1B secr inh 1, TDP1 cell noCPT -13%, DT40 TDP1 CPT 0% and DRD3 agonist -4.
For CCCCOC(=O)Nc1nnc(Cc2ccc(Cl)cc2)s1 the results were ClpP mod -2%, D3 antag -14, IL1B secr inh -10, TDP1 cell noCPT -9%, DT40 TDP1 CPT -17% and DRD3 agonist 2.
Screening COCCn1nnnc1C(c1ccc(OC)cc1OC)N1CCN(c2ccccc2)CC1 (configuration not stated) returned ClpP mod 0%, D3 antag -5, IL1B secr inh 1, TDP1 cell noCPT -22%, DT40 TDP1 CPT -20% and DRD3 agonist -15.
Screening Cc1ccc(OCCn2cc(C(=S)N3CCCC3)c3ccccc32)cc1C returned ClpP mod -2%, D3 antag -54*, IL1B secr inh -15, TDP1 cell noCPT 4.1µM*, DT40 TDP1 CPT 8.2µM* and DRD3 agonist 1.
For CN=c1scc(-c2cccs2)n1/N=C/c1ccc(O)c(O)c1O the results were D3 antag 3, IL1B secr inh -2, TDP1 cell noCPT 5.8µM*, DT40 TDP1 CPT 12µM* and DRD3 agonist 170*.
Screening CCOC(=O)c1c(N)n(-c2ccc(C)c(C)c2)c2nc3ccccc3nc12 returned ClpP mod 4% and DRD3 agonist -20.
`CCn1c(SCC(=O)Nc2cc(C)on2)nc2c(c1=O)SC(C)C2` (configuration not stated) gave ClpP mod -1%, D3 antag 14, IL1B secr inh 15, TDP1 cell noCPT inconclusive, DT40 TDP1 CPT -16% and DRD3 agonist 7.
Screening O=C(Nc1ccccc1Br)C1CCCN(S(=O)(=O)c2cccc3nsnc23)C1 (configuration not stated) returned ClpP mod -2%, TDP1 cell noCPT inconclusive, DT40 TDP1 CPT inconclusive and DRD3 agonist 0.
CC(=O)Nc1ccc(OCc2ccccc2)cc1[N+](=O)[O-] was read as ClpP mod 2%, D3 antag 16, IL1B secr inh -13, TDP1 cell noCPT -20%, DT40 TDP1 CPT -13% and DRD3 agonist -15.
Cc1ccc(C(C)C)c(OC/C(O)=C(\C#N)c2nc3ccccc3[nH]2)c1 was read as ClpP mod 0%, D3 antag 8, IL1B secr inh -5, TDP1 cell noCPT inconclusive, DT40 TDP1 CPT 8% and DRD3 agonist 7.
COc1ccc(Cl)cc1Cn1c(C)c(C(=O)NCc2ccc(C#N)cc2)sc1=O was read as ClpP mod 1%, D3 antag -50*, IL1B secr inh -21, TDP1 cell noCPT 18µM*, DT40 TDP1 CPT 23µM* and DRD3 agonist -1.
O=C(CC(Sc1ccccc1)c1cccs1)c1ccco1 (configuration not stated) was read as ClpP mod -16%, D3 antag -25, IL1B secr inh -70*, TDP1 cell noCPT 26µM*, DT40 TDP1 CPT 18µM* and DRD3 agonist -9.
Screening O=C(CCCN1C(=O)S/C(=C\C=C\c2ccccc2)C1=O)Nc1ccc(O)cc1 returned ClpP mod -3%, D3 antag 6, IL1B secr inh -78*, TDP1 cell noCPT inconclusive, DT40 TDP1 CPT inconclusive and DRD3 agonist 11.
For Cc1ccccc1OCC(O)CN1CCN(c2ccc(Cl)cc2)CC1 (configuration not stated) the results were ClpP mod 0%, D3 antag inconclusive, IL1B secr inh 10, TDP1 cell noCPT inconclusive, DT40 TDP1 CPT inconclusive and DRD3 agonist 2.
